Screens deposited in PubChem BioAssay by The Scripps Research Institute Molecular Screening Center.
TTR transcr act: TTR transcription activators in neuroblastoma reporter cells, primary screen, cell-based, luminescence, SH-SY5Y, TTR promoter Gaussia luciferase | AID 1117267, 2014 | activation, % at 16.7 µM | 100% = recombinant luciferase protein wells | actives 1.3% (n = 92,000);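 active = activation above the mean of all tested compounds plus 3 SD, cut at about 9.5% in these data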;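 note: cells exposed to compounds for one day before reading; 0% = median of all test compound wells on the plate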
HuH7 TTR inh: TTR promoter reporter inhibitors in hepatoma cells, counter-screen for TTR transcription activator project, cell-based, luminescence, HuH7 hepatoma | shares compounds with TTR transcr act | HuH7 TTR promoter-Gaussia luciferase reporter | inhibition, % at 16.7 µM | actives 4% (n = 1,100);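 active = average inhibition above the solvent-only control wells' mean plus 3 SD, cut at about 15% in these data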;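 note: 0% = cells with DMSO only and 100% = cells with inhibitor control FD; inhibitors lower well luminescence so higher value means more inhibition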
TTR up confirm: TTR transcription activators, retest, confirmation, cell-based, luminescence, SH-SY5Y, triplicate; SHSY5Y TTR promoter Gaussia luciferase; 100% = purified Lucia enzyme wells, no cells; activation, % at 16.7 µM; shares compounds with TTR transcr act; AID 1117280, 2014; 1,100 tested, under 10 active;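 active = mean activation above a set limit taken from the earlier primary screen, cut at about 11% in these data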;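 note: 0% = DMSO-treated cells and 100% = recombinant Lucia luciferase without cells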
Starred values were filed as active, the others as inactive. This is one part of a sample in which hits are shown more often than they occur.

What do the screens show for `Cc1ccc(S(=O)(=O)N(C)C)cc1NC(=O)C1CCCC1`?
TTR transcr act: 11.3*; HuH7 TTR inh: -16.2; TTR up confirm: -0.9

Results for COc1ccc(S[C@]2(C(=O)N3CCOCC3)CC(=O)N[C@@H]2c2ccc(OC)cc2)cc1 ?
TTR transcr act: -1.6

What do the screens show for `O=C(NC1CCCCC1)c1cccc(S(=O)(=O)N2CCOCC2)c1`?
TTR transcr act: 2.2

How did COC(=O)CCN1CCN(S(=O)(=O)c2cccc(Br)c2)CC1 do in these assays?
TTR transcr act: 2.4

What do the screens show for `CCN1C(=O)[C@H]2[C@@H](c3ccc(C)cc3)N[C@]3(CCCN(CCC(C)C)C3=O)[C@H]2C1=O`?
TTR transcr act: 20.0*; HuH7 TTR inh: -5.0; TTR up confirm: -0.1

Results for Cc1ccc(C(=O)Nc2c(N)nc(SCC(=O)Nc3cc(C)on3)[nH]c2=O)cc1 ?
TTR transcr act: 0.1

How did COc1ccc(C(C)(C)C)cc1S(=O)(=O)NCC1CCCO1 (stereo not drawn) do in these assays?
TTR transcr act: 0.8

What do the screens show for `Clc1ccc(-c2cn(-c3ccc(Cl)cc3)c3[n+]2CCCCC3)cc1`?
TTR transcr act: -2.1

What do the screens show for `CC(C)(C)c1cc(C(=O)NC2CC2)n(Cc2ccc(F)cc2)n1`?
TTR transcr act: 9.7*; HuH7 TTR inh: -28.3; TTR up confirm: 0.7

What do the screens show for `Cc1noc(NS(=O)(=O)c2ccc(NC(=O)c3ccc(F)cc3)cc2)c1C`?
TTR transcr act: -2.0

How did COCCNC[C@@]12CO[C@H](c3ccc(Cl)cc3)N1[C@@H](c1ccc(Cl)cc1)SC2 do in these assays?
TTR transcr act: 1.3

What do the screens show for `O=C(O)CCC(=O)N1CCN(S(=O)(=O)c2cccs2)CC1`?
TTR transcr act: 3.9

How did C=CC[C@@H](CC(=O)NCCO)C(=O)N[C@@H](COC(=O)[C@@H](CC=C)CC(=O)OC(C)(C)C)Cc1ccccc1 do in these assays?
TTR transcr act: 6.0

What do the screens show for `CN1C(=O)[C@H]2[C@@H](c3ccccc3)N[C@]3(CCCN(Cc4ccco4)C3=O)[C@H]2C1=O`?
TTR transcr act: 10.0*; HuH7 TTR inh: -6.5; TTR up confirm: 1.3

What do the screens show for `N/C(=N\OC(=O)c1ccc(F)cc1)c1ccccc1`?
TTR transcr act: -0.4

How did Cc1cccc(NCCC(=O)c2ccc([N+](=O)[O-])cc2)c1C do in these assays?
TTR transcr act: 0.3

What do the screens show for `CCCCC1CCC(c2nc(-c3cccnc3)no2)CC1` (stereo not drawn)?
TTR transcr act: 13.5*; HuH7 TTR inh: 0.7; TTR up confirm: 0.0

What do the screens show for `Clc1ccc(-c2nc(-c3ccncc3)no2)c(Cl)c1`?
TTR transcr act: 2.6

Results for O=C(OCC#CCSc1nnc(-c2cccc3ccccc23)o1)c1cccc(F)c1 ?
TTR transcr act: 8.6

How did Cn1cnnc1SCc1ccccc1 do in these assays?
TTR transcr act: 18.2*; HuH7 TTR inh: -10.7; TTR up confirm: -0.4

What do the screens show for `CCOC(=O)c1c(C)n(C)c2ccc(OCCN(C)C)cc12`?
TTR transcr act: 4.3

What do the screens show for `Oc1ccc(Oc2ccccc2F)c2cccnc12`?
TTR transcr act: -3.4

What do the screens show for `COc1ccc(NC(=O)CCCNS(=O)(=O)c2ccc3[nH]c(=O)oc3c2)cc1OC`?
TTR transcr act: 0.2

What do the screens show for `COCCCNCCCCOc1ccc(OCc2ccccc2)cc1`?
TTR transcr act: 34.1*; HuH7 TTR inh: -10.6; TTR up confirm: 0.1

How did Fc1ccccc1Cn1ccc2ccc(-c3ccc4ccn(Cc5ccccc5F)c4c3)cc21 do in these assays?
TTR transcr act: 0.1

Results for CCOC(=O)CN(C(=O)COc1nc(C)cc(C)c1C#N)c1ccc(F)cc1 ?
TTR transcr act: -0.8

Results for C=CCN(C(=O)[C@@H](C1CC1)[C@@H](O)c1ccc2ccccc2c1)c1ccccc1 ?
TTR transcr act: -1.6

Results for O=C(Cc1ccccc1)c1c[nH]c(C(=O)NCc2ccncc2)c1 ?
TTR transcr act: 2.4

What do the screens show for `O=C(NCCN1CCOCC1)c1cc(-c2ccc(F)cc2)on1`?
TTR transcr act: 4.3

How did COc1ccc(C(C)(NC(C)=O)c2nc(-c3cccc(C(=O)O)c3)cs2)cc1 (stereo not drawn) do in these assays?
TTR transcr act: 10.0*; HuH7 TTR inh: -19.9; TTR up confirm: 0.0

How did N=c1sccn1CC(=O)Nc1cccc2ccccc12 do in these assays?
TTR transcr act: 2.3

Results for COc1ccc(NC(=O)CC2SC(N3CCCC3)=NC2=O)cc1Cl (stereo not drawn) ?
TTR transcr act: 6.1

Results for O=c1cc(N2CCN(c3cccc(C(F)(F)F)c3)CC2)[nH]c(=O)n1C1CCCCC1 ?
TTR transcr act: 2.0

How did Cc1cc(C)nc(SCCC(=O)Nc2cccc3ccccc23)n1 do in these assays?
TTR transcr act: 13.1*; HuH7 TTR inh: -10.3; TTR up confirm: 2.3

How did CCN1C(=O)[C@@H]2[C@@H](c3ccc(-c4ccc5c(c4)OCO5)cc3)N3CCCC[C@@]3(C(=O)OC)[C@@H]2C1=O do in these assays?
TTR transcr act: -2.2

What do the screens show for `COC(=O)Cn1cnc2ccccc2c1=O`?
TTR transcr act: 1.1

What do the screens show for `COC(=O)[C@]12C[C@H](CC(=O)N3CCN(C(=O)C4CC4)CC3)C(=O)N(Cc3ccco3)C1=C[C@H](C1CCCC1)O[C@@H]2C`?
TTR transcr act: 0.3

What do the screens show for `COc1ccc(Cn2ccc3ccc(-c4ccc5ccn(Cc6cccc(F)c6)c5c4)cc32)cc1`?
TTR transcr act: 0.1

How did CCN(CC)C(=O)C1=C(C)N(CCC2=CCCCC2)C(=O)C(CC(=O)NCCCCc2ccccc2)C1 (stereo not drawn) do in these assays?
TTR transcr act: -1.9

Results for CCOc1ccc(CCNC(=O)c2cc3sccc3n2Cc2ccccc2)cc1OCC ?
TTR transcr act: -0.8

What do the screens show for `COC(=O)[C@]12C[C@H](CC(=O)NCC3CCCCC3)C(=O)N(Cc3ccco3)C1=C[C@H](C1CCCC1)O[C@@H]2C`?
TTR transcr act: 0.9

How did CCN(C(=O)[C@@H](C1CC1)[C@@H](O)c1ccc(C(C)=O)cc1)c1ccccc1 do in these assays?
TTR transcr act: 0.0

How did C=CCNCCCCOc1ccc(OCc2ccccc2)cc1 do in these assays?
TTR transcr act: 1.1

What do the screens show for `Cn1ccsc1=NC(=O)c1ccccc1OC(F)F`?
TTR transcr act: 0.7

How did CCCCc1ccc2nc(NC(=O)c3ccco3)sc2c1 do in these assays?
TTR transcr act: 0.3

How did C[C@H]1[C@@H](NCC2CCCCC2)CC[C@@]23CCCN2C(=O)CCC[C@@H]13 do in these assays?
TTR transcr act: 1.6

What do the screens show for `C[C@H]1CN([C@@H](C)CO)S(=O)(=O)c2ccc(Br)cc2O[C@H]1CN(C)C(=O)Cc1ccccc1`?
TTR transcr act: 1.7

What do the screens show for `CC(C)COc1ccc(CNC(=S)N/N=C/c2ccc([N+](=O)[O-])cc2)cc1`?
TTR transcr act: 11.4*; HuH7 TTR inh: 6.9; TTR up confirm: -0.8

How did Cc1ccc([N+](=O)[O-])cc1NC(=O)Cc1cccs1 do in these assays?
TTR transcr act: -0.1
